Many of the other results were omitted from the sample, so hits are more common in it than they were.
HT1080 IDH1KD tx: qHTS for induction of synthetic lethality in tumor cells producing 2HG: qHTS for the HT-1080-IDH1KD cell line; 2% of 360,000 active; Potency, µM (series often up to 46.1 µM), for the others: top-dose activity, negative = toxicity, usual class: cytotoxic; HT-1080 IDH1 knockdown viability, ATP luminescence, 48 h;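 further: potency means the concentration at half of the fitted maximal effect; 0% = DMSO wells and -100% = cell-free medium wells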
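Using the IDH1-knockdown HT-1080 line run in the same batch and compound series as the NT line, viability after 48 h at 37 °C was determined by CellTiter-Glo luminescence and expressed as % activity.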
DT40 TDP1 no CPT: qHTS for Inhibitors of human tyrosyl-DNA phosphodiesterase 1 (TDP1): qHTS in cells in absence of CPT. Potency, µM (doses to about 46.2 µM), for inactives: at the highest dose activity change, negative = growth inhibition, usual class: inhibitors. DT40 Tdp1-/- hTDP1 cells, no CPT, ATP luminescence, 48 h. 15% of 420,000 active; further: potency means the concentration at half of the fitted maximal effect; nearly all actives have a fitted effect of over 55% in size
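Chicken DT40 Tdp1-/- cells complemented with human TDP1, screened without camptothecin (DMSO vehicle only), 400 cells/well. Compounds pin-transferred, cells incubated at 37 °C for at least 48 hr. Growth read as ATP-dependent luminescence (CellTiter-Glo, 30 min at RT).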
DT40 TDP1 CPT: qHTS for Inhibitors of human tyrosyl-DNA phosphodiesterase 1 (TDP1): qHTS in cells in presence of CPT; chicken DT40 Tdp1-/-;hTDP1 cells + 20 nM CPT, ATP luminescence, 48 h; Potency, µM (doses to about 46.2 µM), inactives show at the top dose activity change, negative = growth inhibition, usual class: inhibitors; 12% of 420,000 active; further: potency means the concentration at half of the fitted maximal effect; nearly all actives have a fitted effect of over 55% in size
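Chicken DT40 Tdp1-/- cells stably complemented with human TDP1 were seeded at 400 cells/well in medium containing 20 nM camptothecin, exposed to pin-transferred compounds, and grown at 37 °C for at least 48 hr. Viability was read as ATP luminescence.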
12-LOX inh: Primary qHTS assay for inhibitors of human arachidonate 12S-lipoxygenase (ALOX12): Round 2 | Polyunsaturated fatty acid lipoxygenase ALOX12 (Homo sapiens), P18054 | Potency, µM (doses to about 108 µM), inactives show at the highest dose activity change, negative = inhibition, hits mostly inhibitors | 1.1% of 580,000 active | purified 12hLO, xylenol orange hydroperoxide absorbance; further: potency means the concentration at half of the fitted maximal effect
Target sequence (P18054 whole entry, looked up): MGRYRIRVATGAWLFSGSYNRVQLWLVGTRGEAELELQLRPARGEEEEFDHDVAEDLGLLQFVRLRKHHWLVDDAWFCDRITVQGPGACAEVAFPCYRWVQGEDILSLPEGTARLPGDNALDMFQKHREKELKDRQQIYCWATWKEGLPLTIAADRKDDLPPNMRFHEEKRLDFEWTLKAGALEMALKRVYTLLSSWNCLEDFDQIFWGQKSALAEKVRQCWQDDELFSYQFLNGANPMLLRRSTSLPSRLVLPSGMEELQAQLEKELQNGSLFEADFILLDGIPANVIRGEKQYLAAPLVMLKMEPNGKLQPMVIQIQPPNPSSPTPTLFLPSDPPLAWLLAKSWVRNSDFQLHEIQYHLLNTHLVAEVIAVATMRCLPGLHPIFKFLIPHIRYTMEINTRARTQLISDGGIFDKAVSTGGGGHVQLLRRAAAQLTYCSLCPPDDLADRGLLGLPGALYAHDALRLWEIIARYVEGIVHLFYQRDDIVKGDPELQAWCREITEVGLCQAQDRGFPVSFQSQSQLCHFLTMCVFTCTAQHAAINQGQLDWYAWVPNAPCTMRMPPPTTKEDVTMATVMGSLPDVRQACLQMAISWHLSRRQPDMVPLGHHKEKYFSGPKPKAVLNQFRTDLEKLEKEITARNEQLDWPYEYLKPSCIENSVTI
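Purified human 12hLO at 150 nM in 25 mM Hepes, 0.01% Triton X-100, pH 7.0, preincubated 15 min at room temperature with compound. Reaction started with 40 uM arachidonic acid, 30 min at room temperature. Hydroperoxide measured by Fe-xylenol orange, 573/405 nm absorbance ratio.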
HT1080-NT tox: qHTS for induction of synthetic lethality in tumor cells producing 2HG: qHTS for the HT-1080-NT fibrosarcoma cell line | HT-1080-NT fibrosarcoma viability, CellTiter-Glo ATP luminescence, 48 h | Potency, µM (series often up to 46.1 µM), for inactives: at the top dose activity, negative = less viability, actives largely listed as cytotoxic | 1.6% of 360,000 active | AID 686970, 2013;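 further: NT is the 2HG producing partner of a matched IDH1 knockdown line; potency means the concentration at half of the fitted maximal effect; 0% = DMSO-treated cells and -100% = media-only wells without cells; nearly all actives have a fitted effect of over 55% in size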
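Viability of the 2HG-overproducing fibrosarcoma line after 48 hours of compound exposure at 37 degrees C was determined by luminescence with CellTiter-Glo, and concentration-effect curves were then fitted and categorized.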
IL1B secr inh: qHTS for Inhibitors of Inflammasome Signaling: IL-1-beta AlphaLISA Primary Screen; THP-1 LPS/ATP IL-1B secretion, AlphaLISA, 16 h; active compounds read low; activity change, % at 57.5 µM; 4.7% of 360,000 active; AID 743279, 2014; in the data active means activity change below about -50%; inconclusive means mostly about -30% to -49%
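THP-1 cells pretreated 1 hr with compounds (up to 57.5 uM final), then stimulated with LPS (250 ng/mL final) plus ATP (1.25 mM final); secreted IL-1B measured by AlphaLISA after 16 hr, decreased signal indicating inhibition.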
* = called active by the depositor; ? = inconclusive; · = no result shown; ! = a repeat was not active; [ ] = dose if it differs, or a comment. Unless noted, the call rests on the fitted dose curve; in most records, active means well fitted curve in the direction sought with a large enough effect; inconclusive means small, poorly fitted or top-dose-only effect, or another doubt; inactive means no such curve, though single readings can be large; an effect the other way counts as inactive or inconclusive. Unless noted, on the % scale 0 is the no-effect control and ±100 the full control effect.

SMILES	HT1080 IDH1KD tx	DT40 TDP1 no CPT	DT40 TDP1 CPT	12-LOX inh	HT1080-NT tox	IL1B secr inh
Cc1ccc(C(=O)N(C)CCOc2ccccc2)cc1S(=O)(=O)N1CCOCC1	16%	?	?	2%	9%	0
C/C(=N\N=C(N)N)c1ccc(C)c(C)c1	-28%	?	18µM*	6%	-23%	?
O=C(NCC(=O)N1CCN(C(c2ccccc2)c2ccccc2)CC1)c1ccccc1F	-1%	29µM*	?	-12%	-14%	-52*
CN(Cc1nc2scc(-c3ccc(F)cc3)c2c(=O)[nH]1)Cc1cccs1	·	·	·	-9%	·	·
CCOC(=O)c1c(C)nc2c(c1-c1ccc(OC)c(OC)c1)C(=O)c1ccccc1-2	6%	?	23µM*	0%[57.4 µM]	-7%	1
Cc1ccc(Cl)cc1N1CCN(C(=O)c2cnn(C(C)(C)C)c2C2CCN(C(=O)OC(C)(C)C)CC2)CC1	·	?	26µM*	11%	·	·
CC(=O)N1CCN(Cc2snnc2C(C)C)CC(O)C1 (configuration not stated)	·	·	·	15%	·	·
COc1cccc(NC(=O)N[C@H]2[C@H](O)[C@@H](N3CCC(C(N)=O)CC3)[C@@H]3OC[C@H]2O3)c1	·	·	·	2%[176 µM]	·	·
Cc1cc(Br)cn2c(Cc3cccc(Cl)c3)c(-c3cccc(Cl)c3)nc12	-1%	26µM*	?	?	-5%	9
Clc1ccc(CN2C3=NCCCN3c3ccccc32)cc1	-27%	21µM*	26µM*	4%	?	-29
CC(C(=O)N1CCCCC1)n1ncn2cccc2c1=O (configuration not stated)	16%	6%	-3%	-4%	7%	6
NS(=O)(=O)c1ccc(N=Nc2ccc(O)c3ncccc23)cc1	23µM*	2.3µM*	2.6µM*	?	?	60
COCc1nncn1C1CCN(S(=O)(=O)c2cc(F)ccc2OC)CC1	·	·	·	34%	·	·
CC1=C(O)C(=O)CO1	·	·	·	25µM*	·	·
COc1cc(NC(=O)C(=O)NCCN(C)C)ccc1N1CCCCS1(=O)=O	·	·	·	0%	·	·
O=C(CSc1nc2cc(Cl)ccc2s1)Nc1cccc(S(=O)(=O)N2CCOCC2)c1	-13%	21µM*	?	-17%	-6%	28
O=C1CCCCC(=O)[C@H](OC(=O)c2ccccc2)C[C@H](c2ccccc2)O1	-4%	?	-12%	148%	-5%	33
O=C(NCCCn1ccnc1)c1sc2cc([N+](=O)[O-])ccc2c1Cl	-24%	16µM*	13µM*	?	-27%	59
Cc1ccc(S(=O)(=O)/N=C2\C=C(Nc3ccc(O)cc3)C(=O)c3ccccc32)cc1	23µM*	2.9µM*	2.1µM*	·	18µM*	-97*
COc1ccc(OC)c(CCNC(=O)Cn2ccc3cc(S(=O)(=O)N4CCCCC4)ccc32)c1	·	7.3µM*	?	-2%	·	·
Cc1ccc(C(C)NC(=O)c2ccncc2)c(C)c1 (configuration not stated)	4%	?	?	-2%	-5%	14
CC(=O)N(C)c1ccc(/C=C2\C=Cc3ccccc32)cc1	·	7.1µM*	6.3µM*	·	·	·
OC1CCCN(Cc2cn(Cc3ccccc3)nc2-c2cc3ccccc3o2)C1 (configuration not stated)	?	18µM*	?	0%	-24%	?
COC(=O)[C@]12CCCCC=C1N(Cc1ccccc1)C(=O)[C@H](CC(=O)NCc1cccc(C(F)(F)F)c1)C2	?	?	?	-4%	?	-18
CC(=O)c1ccc(N2CCN(S(=O)(=O)c3ccc(-c4cnc(C5CC5)o4)cc3)CC2)cc1	21µM*	?	3.3µM*	-28%	15µM*	30
SMILES	HT1080 IDH1KD tx	DT40 TDP1 no CPT	DT40 TDP1 CPT	12-LOX inh	HT1080-NT tox	IL1B secr inh
Cc1ccc(CSc2nc3ccncc3n2Cc2ccc(C(=O)NCCN3CCCC3)cc2)cc1	·	·	·	-14%	·	·
COc1ccc(C(C)=O)cc1COC(=O)c1ccccc1Br	·	·	·	4%	·	·
CC(C)(C)CC(=O)NCC(O)c1ccc(Cl)cc1 (configuration not stated)	·	·	·	4%	·	·
CN(C)c1ccc(S(=O)(=O)N(C)C)cc1NC(=O)Cc1cccc2ccccc12	-18%	?	?	9%	-1%	-52*
CC(C)OCC(O)CN1CCC(Cc2ccccc2)CC1 (configuration not stated)	2%	-5%	6%	5%	0%	5
CCOc1ncccc1C(=O)N1CCN(c2cc(Cl)ccc2C)CC1	1.3µM*	0.65µM*	0.82µM*	5%	1µM*	2
COc1cc(C(=O)Nc2sc3c(c2C#N)CCN(C(C)=O)C3)cc(OC)c1OC	-7%	?	?	-6%	-17%	-11
O=c1cc(-c2ccccc2)c2ccc3c(c2o1)CN(Cc1ccccc1)CO3	·	?	-14%	-24%	·	·
O=C(CCCCn1c(=S)[nH]c2ccsc2c1=O)NCc1ccc2c(c1)OCO2	?	18µM*	?	?	-18%	-3
CC1CCCN(Cc2nc3c(c(=O)n(C)c(=O)n3C)n2Cc2c(F)cccc2Cl)C1 (configuration not stated)	10%	9.2µM*	8.2µM*	13%	2%	8
CC(C)(C)c1ccc(CSc2nc3c(c(=O)[nH]2)CCCC3)cc1	·	?	?	-17%	·	·
CC(C)C[C@H]1COCCS(=O)(=O)N1Cc1cccc(Cl)c1	4%	?	15µM*	12%	0%	9
Cc1ccc(C)c(NC(=O)Cn2c(=O)n(CCCS(=O)(=O)C3CCCCC3)c(=O)c3ccccc32)c1	·	?	-18%	-25%	·	·
O=C(NCc1ccccc1)C1c2ccccc2OCC(=O)N1Cc1ccccc1 (configuration not stated)	?	12µM*	?	-24%	-87%	-15

Bioassay records from PubChem.
